Data as given in PubChem BioAssay (NCATS).
Records with an inconclusive call do not appear. A number with no mark means an inactive call. The call rests on the fitted dose curve; in most records, active means well fitted inhibition curve with a large enough effect; inconclusive means small, poorly fitted or top-dose-only effect; inactive means flat fitted curve, though single readings scatter.

test system: HaCat; assay: Cytotoxic Profiling of Annotated Libraries Using Quantitative High-Throughput Screening (AID 1296008); conditions: Five cell lines viability, CellTiter-Glo ATP luminescence, 48-72 h; max response: stronger effect = lower value; further: nearly all actives have a fitted effect of over 60% in size
Procedure, shortened: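 Cells exposed to compounds for 48 or 72 hr at 37 degrees Celsius. Viability read as ATP-coupled luminescence with CellTiter-Glo after 10 min at room temperature.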
On the % scale 0 is the no-effect control and ±100 the full control effect.

| Structure (SMILES) | max response [%] |
| --- | --- |
| COC1CCN(c2cccc(-c3cc(NC(C)=O)nc(-n4nc(C)cc4C)n3)n2)CC1 | -6.53 |
| CC(C)(C[C@@](O)(Cc1cc2ccncc2[nH]1)C(F)(F)F)c1cc(F)ccc1O | -2.9 |
| O=C(Nc1cccc([N+](=O)[O-])c1)c1cccc(S(=O)(=O)N2CCCCCC2)c1 | -27.5 |
| COc1ccc(C#Cc2ccc(C(=O)N3CCC[C@@H](O)C3)c(F)c2)cc1 | -33.7 |
